PMC7862700, “An all-to-all approach to the identification of sequence-specific readers for epigenetic DNA modifications on cytosine”

Experiments:
Assay in all cases: DAPPL (digital affinity profiling via proximity ligation, sequencing); 10 mM Tris-HCl pH 7.5, 50 mM NaCl, 1 mM DTT, 4% glycerol, room temperature, 30 min; GST-TFs on glutathione beads, 16-mer random dsDNA library, 0.1% formaldehyde crosslink after washing; high values mean tight binding
FEV = biological target: T1, FEV (Homo sapiens, UniProt Q99581 1-238); settings: protein: recombinant; tags: N-terminal GST; dsDNA, one strand shown
T1 sequence: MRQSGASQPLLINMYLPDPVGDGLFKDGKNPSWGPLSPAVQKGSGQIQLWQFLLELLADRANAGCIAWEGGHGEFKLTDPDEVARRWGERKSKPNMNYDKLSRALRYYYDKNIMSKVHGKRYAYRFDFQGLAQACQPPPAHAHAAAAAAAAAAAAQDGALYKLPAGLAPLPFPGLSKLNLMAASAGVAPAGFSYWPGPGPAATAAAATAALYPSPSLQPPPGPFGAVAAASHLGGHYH
Summary of the method: (§1)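 Binding signal is given per hexamer as its read frequency for a factor divided by its frequency in the tag-only sample. GST-fused human transcription factors were expressed in yeast, captured on glutathione beads, barcoded with DNA and pooled with that sample, then incubated with 200 nmole of a 16-mer random double-stranded DNA library in Tris/NaCl/DTT/glycerol buffer for 30 min at room temperature. The pools were then washed, crosslinked, proximity-ligated, amplified by PCR and sequenced on an Illumina NextSeq500.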

ETV5 = ETV5 (Homo sapiens, UniProt P41161 1-510); settings: protein: recombinant; tags: N-terminal GST; dsDNA, one strand shown
Summary of the method: as §1

HSF1 = HSF1 (Homo sapiens, UniProt Q00613 1-529); settings: protein: recombinant; tags: N-terminal GST; chain copies: 3; dsDNA, one strand shown
Summary of the method: as §1

SPIC = biological target: T2, SPIC (Homo sapiens, UniProt Q8N5J4 1-248); settings: protein: recombinant; tags: N-terminal GST; dsDNA, one strand shown
T2 sequence: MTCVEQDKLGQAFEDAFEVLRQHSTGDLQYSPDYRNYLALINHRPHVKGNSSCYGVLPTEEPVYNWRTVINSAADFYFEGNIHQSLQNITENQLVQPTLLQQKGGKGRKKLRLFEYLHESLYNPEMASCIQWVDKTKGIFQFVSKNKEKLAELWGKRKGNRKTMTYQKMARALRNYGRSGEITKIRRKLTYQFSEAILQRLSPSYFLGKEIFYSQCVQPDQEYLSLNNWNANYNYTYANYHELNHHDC
Summary of the method: as §1

ELF4 = ELF4 (Homo sapiens, UniProt Q99607 1-663); settings: protein: recombinant; tags: N-terminal GST; dsDNA, one strand shown
Summary of the method: as §1

ELK4 = biological target: T3, ELK4 (Homo sapiens, UniProt P28324-2 1-405); settings: protein: recombinant; tags: N-terminal GST; dsDNA, one strand shown
T3 sequence: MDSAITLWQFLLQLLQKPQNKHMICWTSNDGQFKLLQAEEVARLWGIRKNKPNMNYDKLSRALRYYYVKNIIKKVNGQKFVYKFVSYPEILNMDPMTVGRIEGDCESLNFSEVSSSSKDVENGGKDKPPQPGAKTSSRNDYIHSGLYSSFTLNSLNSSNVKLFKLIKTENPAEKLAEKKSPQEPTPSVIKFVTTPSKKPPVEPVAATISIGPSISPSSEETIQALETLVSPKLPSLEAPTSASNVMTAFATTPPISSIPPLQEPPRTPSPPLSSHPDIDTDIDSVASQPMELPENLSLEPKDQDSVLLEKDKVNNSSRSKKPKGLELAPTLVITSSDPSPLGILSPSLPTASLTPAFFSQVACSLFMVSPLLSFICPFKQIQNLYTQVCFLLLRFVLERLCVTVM
Summary of the method: as §1

ETV2 = biological target: T4, ETV2 (Homo sapiens, UniProt O00321 1-342); settings: protein: recombinant; tags: N-terminal GST; dsDNA, one strand shown
T4 sequence: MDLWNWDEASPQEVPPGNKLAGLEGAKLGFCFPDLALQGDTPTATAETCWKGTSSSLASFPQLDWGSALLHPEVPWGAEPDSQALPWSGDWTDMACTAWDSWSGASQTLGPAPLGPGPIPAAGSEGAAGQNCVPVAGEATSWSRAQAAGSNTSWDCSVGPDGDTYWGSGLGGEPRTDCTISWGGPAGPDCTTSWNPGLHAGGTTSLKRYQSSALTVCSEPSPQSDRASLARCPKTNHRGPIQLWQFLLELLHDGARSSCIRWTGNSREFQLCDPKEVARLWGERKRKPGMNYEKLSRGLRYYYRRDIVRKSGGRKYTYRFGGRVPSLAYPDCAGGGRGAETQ
Summary of the method: as §1

ELF3 = biological target: T5, ELF3 (Homo sapiens, UniProt P78545 1-371); settings: protein: recombinant; tags: N-terminal GST; dsDNA, one strand shown
T5 sequence: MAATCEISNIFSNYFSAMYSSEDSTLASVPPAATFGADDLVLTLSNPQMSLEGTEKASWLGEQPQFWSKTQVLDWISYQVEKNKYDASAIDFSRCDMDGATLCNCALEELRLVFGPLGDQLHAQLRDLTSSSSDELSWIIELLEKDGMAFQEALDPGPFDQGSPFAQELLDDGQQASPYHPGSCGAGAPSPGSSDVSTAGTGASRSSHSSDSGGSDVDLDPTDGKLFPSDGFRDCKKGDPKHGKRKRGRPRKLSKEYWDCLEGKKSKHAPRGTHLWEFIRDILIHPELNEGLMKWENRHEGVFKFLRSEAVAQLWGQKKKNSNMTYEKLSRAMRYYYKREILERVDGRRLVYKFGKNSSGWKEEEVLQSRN
Summary of the method: as §1

CRX = CRX (Homo sapiens, UniProt O43186 1-299); settings: protein: recombinant; tags: N-terminal GST; dsDNA, one strand shown
Summary of the method: as §1

ETV1 = ETV1 (Homo sapiens, UniProt P50549 1-477); settings: protein: recombinant; tags: N-terminal GST; dsDNA, one strand shown
Summary of the method: as §1

ERF = biological target: T6, ERF (Homo sapiens, UniProt P50548 1-548); settings: protein: recombinant; tags: N-terminal GST; dsDNA, one strand shown
T6 sequence: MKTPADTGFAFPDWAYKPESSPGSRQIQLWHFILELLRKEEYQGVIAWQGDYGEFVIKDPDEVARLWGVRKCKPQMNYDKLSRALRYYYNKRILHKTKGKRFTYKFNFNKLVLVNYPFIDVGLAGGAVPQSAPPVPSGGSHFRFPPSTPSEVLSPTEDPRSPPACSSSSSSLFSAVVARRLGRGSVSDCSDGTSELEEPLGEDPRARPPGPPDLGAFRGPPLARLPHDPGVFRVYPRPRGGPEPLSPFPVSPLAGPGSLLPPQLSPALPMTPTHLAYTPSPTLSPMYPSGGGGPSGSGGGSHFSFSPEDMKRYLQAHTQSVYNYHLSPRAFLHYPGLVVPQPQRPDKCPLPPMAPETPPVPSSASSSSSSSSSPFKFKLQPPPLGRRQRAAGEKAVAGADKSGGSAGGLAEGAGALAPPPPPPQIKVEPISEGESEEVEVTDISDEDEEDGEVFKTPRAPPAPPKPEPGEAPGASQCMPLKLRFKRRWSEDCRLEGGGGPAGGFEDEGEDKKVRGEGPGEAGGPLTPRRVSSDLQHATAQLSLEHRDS
Summary of the method: as §1

ETV3L = biological target: T7, ETV3L (Homo sapiens, UniProt Q6ZN32 1-361); settings: protein: recombinant; tags: N-terminal GST; dsDNA, one strand shown
T7 sequence: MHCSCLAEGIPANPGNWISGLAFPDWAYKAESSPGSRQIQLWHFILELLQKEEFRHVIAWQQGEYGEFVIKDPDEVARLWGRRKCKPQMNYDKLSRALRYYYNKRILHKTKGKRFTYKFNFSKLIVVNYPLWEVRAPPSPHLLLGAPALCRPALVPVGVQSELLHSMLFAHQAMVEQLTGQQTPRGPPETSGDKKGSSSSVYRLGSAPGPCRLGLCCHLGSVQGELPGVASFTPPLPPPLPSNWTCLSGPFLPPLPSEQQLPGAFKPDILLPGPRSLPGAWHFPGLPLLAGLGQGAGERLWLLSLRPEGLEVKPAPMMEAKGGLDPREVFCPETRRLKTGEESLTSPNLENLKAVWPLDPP
Summary of the method: as §1

ETS2 = biological target: T8, ETS2 (Homo sapiens, UniProt P15036 1-469); settings: protein: recombinant; tags: N-terminal GST; dsDNA, one strand shown
T8 sequence: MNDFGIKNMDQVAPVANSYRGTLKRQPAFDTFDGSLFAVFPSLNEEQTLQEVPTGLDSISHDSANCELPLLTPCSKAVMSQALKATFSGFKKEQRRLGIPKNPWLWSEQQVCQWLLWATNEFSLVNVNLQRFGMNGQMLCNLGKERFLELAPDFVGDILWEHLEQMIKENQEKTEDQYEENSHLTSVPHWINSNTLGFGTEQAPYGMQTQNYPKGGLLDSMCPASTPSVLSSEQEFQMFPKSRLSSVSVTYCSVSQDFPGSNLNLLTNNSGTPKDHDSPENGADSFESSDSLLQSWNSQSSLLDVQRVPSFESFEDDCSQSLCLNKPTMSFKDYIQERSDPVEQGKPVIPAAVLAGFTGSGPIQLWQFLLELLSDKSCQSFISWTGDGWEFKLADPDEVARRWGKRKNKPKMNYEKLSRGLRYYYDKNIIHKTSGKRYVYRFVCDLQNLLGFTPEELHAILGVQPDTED
Summary of the method: as §1

SPDEF = biological target: T9, SPDEF (Homo sapiens, UniProt O95238 1-335); settings: protein: recombinant; tags: N-terminal GST; dsDNA, one strand shown
T9 sequence: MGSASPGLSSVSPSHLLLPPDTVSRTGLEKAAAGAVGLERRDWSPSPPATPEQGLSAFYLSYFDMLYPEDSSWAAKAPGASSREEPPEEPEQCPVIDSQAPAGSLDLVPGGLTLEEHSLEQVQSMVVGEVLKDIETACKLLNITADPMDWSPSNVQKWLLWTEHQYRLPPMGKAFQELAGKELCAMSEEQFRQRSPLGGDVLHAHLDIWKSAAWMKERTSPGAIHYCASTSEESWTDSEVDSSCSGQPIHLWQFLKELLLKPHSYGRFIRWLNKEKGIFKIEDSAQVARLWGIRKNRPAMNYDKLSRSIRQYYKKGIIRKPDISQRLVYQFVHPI
Summary of the method: as §1

ETV7 = biological target: T10, ETV7 (Homo sapiens, UniProt Q9Y603 1-341); settings: protein: recombinant; tags: N-terminal GST; dsDNA, one strand shown
T10 sequence: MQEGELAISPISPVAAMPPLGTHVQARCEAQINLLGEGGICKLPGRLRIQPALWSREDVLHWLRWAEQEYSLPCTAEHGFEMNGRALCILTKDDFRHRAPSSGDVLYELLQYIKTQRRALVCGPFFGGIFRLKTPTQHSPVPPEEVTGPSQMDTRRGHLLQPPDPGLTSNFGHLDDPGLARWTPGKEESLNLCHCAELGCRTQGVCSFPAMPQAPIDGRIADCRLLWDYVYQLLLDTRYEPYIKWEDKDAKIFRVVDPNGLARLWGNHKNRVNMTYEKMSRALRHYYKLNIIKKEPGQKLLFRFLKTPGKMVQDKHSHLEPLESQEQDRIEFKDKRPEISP
Summary of the method: as §1

ELF5 = biological target: T11, ELF5 (Homo sapiens, UniProt Q9UKW6-2 1-255); settings: protein: recombinant; tags: N-terminal GST; dsDNA, one strand shown
T11 sequence: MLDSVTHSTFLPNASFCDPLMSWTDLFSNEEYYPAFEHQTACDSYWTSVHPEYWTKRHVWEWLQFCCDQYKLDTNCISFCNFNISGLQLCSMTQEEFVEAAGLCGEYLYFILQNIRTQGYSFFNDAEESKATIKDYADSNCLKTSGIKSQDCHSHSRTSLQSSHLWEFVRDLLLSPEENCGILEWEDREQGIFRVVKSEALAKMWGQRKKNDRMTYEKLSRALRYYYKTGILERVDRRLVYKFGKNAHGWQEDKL
Summary of the method: as §1

ETV3 = biological target: T12, ETV3 (Homo sapiens, UniProt P41162-2 1-143); settings: protein: recombinant; tags: N-terminal GST; dsDNA, one strand shown
T12 sequence: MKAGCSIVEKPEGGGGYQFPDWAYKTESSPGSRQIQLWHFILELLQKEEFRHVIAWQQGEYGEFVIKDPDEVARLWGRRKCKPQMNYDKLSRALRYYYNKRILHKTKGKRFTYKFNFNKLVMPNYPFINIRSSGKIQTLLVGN
Summary of the method: as §1

ETV6 = ETV6 (Homo sapiens, UniProt P41212 1-452); settings: protein: recombinant; tags: N-terminal GST; dsDNA, one strand shown
Summary of the method: as §1

ETV6, sequence (P41212 whole entry): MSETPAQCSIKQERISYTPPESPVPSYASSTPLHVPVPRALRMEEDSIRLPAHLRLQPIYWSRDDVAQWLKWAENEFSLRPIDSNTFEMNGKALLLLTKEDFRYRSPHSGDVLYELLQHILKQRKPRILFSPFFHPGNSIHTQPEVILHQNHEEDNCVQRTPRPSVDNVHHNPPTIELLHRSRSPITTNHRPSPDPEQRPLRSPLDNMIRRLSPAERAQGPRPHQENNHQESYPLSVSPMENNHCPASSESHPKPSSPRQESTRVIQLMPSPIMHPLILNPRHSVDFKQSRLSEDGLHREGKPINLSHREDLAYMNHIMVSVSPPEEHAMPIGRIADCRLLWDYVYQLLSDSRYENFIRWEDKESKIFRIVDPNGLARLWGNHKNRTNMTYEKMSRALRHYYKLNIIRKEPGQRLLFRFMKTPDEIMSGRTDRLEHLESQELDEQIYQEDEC
HSF1, sequence (Q00613 whole entry): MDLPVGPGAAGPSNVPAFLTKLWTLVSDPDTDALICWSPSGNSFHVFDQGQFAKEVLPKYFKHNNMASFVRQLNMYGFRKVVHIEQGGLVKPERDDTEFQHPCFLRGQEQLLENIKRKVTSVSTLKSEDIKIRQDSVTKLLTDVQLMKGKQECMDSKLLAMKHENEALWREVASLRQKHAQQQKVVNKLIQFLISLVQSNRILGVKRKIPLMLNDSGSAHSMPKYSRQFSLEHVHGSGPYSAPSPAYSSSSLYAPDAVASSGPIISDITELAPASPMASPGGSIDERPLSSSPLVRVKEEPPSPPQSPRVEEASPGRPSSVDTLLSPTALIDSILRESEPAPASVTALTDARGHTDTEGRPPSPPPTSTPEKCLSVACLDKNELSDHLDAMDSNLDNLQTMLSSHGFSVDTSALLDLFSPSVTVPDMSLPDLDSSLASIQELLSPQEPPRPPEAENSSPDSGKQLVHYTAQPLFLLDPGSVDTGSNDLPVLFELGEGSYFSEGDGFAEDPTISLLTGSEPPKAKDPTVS
CRX, sequence (O43186 whole entry): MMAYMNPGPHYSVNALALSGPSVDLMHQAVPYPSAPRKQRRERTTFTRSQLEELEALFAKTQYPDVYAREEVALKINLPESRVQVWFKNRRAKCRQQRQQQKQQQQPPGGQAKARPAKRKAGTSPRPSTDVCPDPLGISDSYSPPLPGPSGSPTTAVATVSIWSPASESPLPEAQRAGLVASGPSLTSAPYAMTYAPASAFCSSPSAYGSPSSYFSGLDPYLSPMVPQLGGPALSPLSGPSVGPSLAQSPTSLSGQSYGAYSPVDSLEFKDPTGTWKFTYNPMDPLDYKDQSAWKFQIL
ETV1, sequence (P50549 whole entry): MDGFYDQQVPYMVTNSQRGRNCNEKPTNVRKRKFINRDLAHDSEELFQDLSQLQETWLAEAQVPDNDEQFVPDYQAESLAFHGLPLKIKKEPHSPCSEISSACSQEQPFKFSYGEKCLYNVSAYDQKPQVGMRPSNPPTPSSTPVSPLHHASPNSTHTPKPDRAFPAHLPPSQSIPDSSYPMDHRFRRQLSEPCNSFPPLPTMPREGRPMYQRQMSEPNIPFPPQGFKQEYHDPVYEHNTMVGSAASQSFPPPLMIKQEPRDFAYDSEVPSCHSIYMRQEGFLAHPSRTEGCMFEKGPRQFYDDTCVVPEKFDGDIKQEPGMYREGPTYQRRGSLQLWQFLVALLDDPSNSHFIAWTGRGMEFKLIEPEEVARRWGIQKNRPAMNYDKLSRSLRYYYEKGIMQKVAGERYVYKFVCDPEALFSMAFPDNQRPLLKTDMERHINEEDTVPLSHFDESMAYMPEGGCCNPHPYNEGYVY
ETV5, sequence (P41161 whole entry): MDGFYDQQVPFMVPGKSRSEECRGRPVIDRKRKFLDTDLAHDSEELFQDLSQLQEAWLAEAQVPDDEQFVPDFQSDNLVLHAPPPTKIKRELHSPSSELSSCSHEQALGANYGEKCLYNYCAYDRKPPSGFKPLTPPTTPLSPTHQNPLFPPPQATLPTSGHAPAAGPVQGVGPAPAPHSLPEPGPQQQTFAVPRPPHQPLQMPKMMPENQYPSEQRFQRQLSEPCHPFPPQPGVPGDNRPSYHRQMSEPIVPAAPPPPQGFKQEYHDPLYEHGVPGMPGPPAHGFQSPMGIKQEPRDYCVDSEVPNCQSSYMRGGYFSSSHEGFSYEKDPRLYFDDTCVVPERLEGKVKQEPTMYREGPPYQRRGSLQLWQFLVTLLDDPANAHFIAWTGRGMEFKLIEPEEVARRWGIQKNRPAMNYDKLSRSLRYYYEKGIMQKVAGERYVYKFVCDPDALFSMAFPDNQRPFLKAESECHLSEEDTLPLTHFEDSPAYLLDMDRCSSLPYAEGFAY
ELF4, sequence (Q99607 whole entry): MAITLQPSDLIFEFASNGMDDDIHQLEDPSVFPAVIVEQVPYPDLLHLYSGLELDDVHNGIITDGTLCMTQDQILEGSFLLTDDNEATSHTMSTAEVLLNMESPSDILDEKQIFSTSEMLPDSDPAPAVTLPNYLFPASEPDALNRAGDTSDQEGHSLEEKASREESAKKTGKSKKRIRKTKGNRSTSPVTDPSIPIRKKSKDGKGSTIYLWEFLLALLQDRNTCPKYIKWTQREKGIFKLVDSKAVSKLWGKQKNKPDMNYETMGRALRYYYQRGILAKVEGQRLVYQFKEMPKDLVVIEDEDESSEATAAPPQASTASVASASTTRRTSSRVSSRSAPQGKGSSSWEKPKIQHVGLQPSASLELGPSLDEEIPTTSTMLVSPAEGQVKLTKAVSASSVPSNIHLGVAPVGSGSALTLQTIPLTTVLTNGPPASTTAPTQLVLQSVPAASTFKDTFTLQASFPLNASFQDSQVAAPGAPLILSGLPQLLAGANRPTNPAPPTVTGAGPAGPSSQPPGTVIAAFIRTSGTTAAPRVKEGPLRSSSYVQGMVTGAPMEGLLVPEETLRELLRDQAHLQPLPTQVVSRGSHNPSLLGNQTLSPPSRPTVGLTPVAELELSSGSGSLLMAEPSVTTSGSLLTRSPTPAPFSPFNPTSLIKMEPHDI

AACAAT
binding signal (FEV): 1.29 fold enrichment (6-mer frequency, TF over GST control) | binding signal (ETV5): 1.29 fold enrichment (6-mer frequency, TF over GST control) | binding signal (HSF1): 1.48 fold enrichment (6-mer frequency, TF over GST control) | binding signal (SPIC): 1.26 fold enrichment (6-mer frequency, TF over GST control) | binding signal (ELF4): 1.32 fold enrichment (6-mer frequency, TF over GST control) | binding signal (ELK4): 1.27 fold enrichment (6-mer frequency, TF over GST control) | binding signal (ETV2): 1.31 fold enrichment (6-mer frequency, TF over GST control) | binding signal (ELF3): 1.56 fold enrichment (6-mer frequency, TF over GST control) | binding signal (CRX): 1.24 fold enrichment (6-mer frequency, TF over GST control) | binding signal (ETV1): 1.36 fold enrichment (6-mer frequency, TF over GST control) | binding signal (ERF): 1.31 fold enrichment (6-mer frequency, TF over GST control) | binding signal (ETV3L): 1.26 fold enrichment (6-mer frequency, TF over GST control) | binding signal (ETS2): 1.27 fold enrichment (6-mer frequency, TF over GST control) | binding signal (SPDEF): 1.2 fold enrichment (6-mer frequency, TF over GST control) | binding signal (ETV7): 1.24 fold enrichment (6-mer frequency, TF over GST control) | binding signal (ELF5): 1.36 fold enrichment (6-mer frequency, TF over GST control) | binding signal (ETV3): 1.32 fold enrichment (6-mer frequency, TF over GST control) | binding signal (ETV6): 1.31 fold enrichment (6-mer frequency, TF over GST control)
